The source of these data is publication PMC4336329 (PLoS ONE, 2015).

The whole screen tested about 310,000 compounds, of which about 14,000 (4.5%) showed an effect of 50% or more. Effects have a minus sign here. The list comes from a sample in which strong results are over-represented; it also holds similar structures and randomly drawn compounds.
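Also: peak tail current of the secondary pulse compared with the same well before compound.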

human ether-à-go-go-related gene (hERG) potassium channel, sequence (Q12809 whole entry, looked up): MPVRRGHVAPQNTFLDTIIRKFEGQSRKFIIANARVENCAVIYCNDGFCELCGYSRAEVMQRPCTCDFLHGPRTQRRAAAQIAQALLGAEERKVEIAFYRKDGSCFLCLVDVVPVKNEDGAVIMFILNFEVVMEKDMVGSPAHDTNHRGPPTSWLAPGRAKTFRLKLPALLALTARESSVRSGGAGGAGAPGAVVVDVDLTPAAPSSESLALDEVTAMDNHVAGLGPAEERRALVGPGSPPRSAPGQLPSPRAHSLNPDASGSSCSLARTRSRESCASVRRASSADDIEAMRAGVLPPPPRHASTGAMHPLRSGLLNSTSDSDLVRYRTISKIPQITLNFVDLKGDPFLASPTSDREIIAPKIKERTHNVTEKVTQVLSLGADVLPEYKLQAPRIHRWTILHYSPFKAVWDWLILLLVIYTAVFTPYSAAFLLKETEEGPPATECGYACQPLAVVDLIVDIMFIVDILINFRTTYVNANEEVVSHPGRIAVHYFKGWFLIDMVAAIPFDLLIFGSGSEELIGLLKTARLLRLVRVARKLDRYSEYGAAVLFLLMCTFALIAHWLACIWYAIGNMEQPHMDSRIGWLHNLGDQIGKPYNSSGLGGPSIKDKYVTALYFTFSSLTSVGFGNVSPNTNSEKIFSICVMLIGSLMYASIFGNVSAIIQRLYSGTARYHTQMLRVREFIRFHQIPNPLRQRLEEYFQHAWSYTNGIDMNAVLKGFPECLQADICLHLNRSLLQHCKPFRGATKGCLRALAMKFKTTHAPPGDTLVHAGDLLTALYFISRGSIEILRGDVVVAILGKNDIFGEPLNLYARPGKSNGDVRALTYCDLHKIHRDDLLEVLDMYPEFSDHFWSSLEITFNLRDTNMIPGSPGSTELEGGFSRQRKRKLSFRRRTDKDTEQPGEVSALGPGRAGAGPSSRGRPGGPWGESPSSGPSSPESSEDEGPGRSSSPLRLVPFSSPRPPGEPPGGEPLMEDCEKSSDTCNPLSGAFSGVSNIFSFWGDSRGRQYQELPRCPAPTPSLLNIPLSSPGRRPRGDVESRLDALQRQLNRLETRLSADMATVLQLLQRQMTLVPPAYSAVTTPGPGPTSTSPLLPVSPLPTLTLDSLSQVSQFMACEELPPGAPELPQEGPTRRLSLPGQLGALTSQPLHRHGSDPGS

For this assay, the target named is human ether-à-go-go-related gene (hERG) potassium channel (human, UniProt Q12809). As to the kind of experiment: primary screen, population patch clamp on CHO cells stably expressing hERG; higher = less effect of the substance. As for the experimental part:
Briefly, Chinese hamster ovary (CHO) cells stably expressing the hERG channel were dislodged from tissue culture flasks and dispensed into PPC plates. […] During the recording, background leak currents were estimated by a 100 ms step to -80 mV from an initial holding potential of -70 mV and subtracted from the subsequent current measurement. The campaign was conducted in two phases using slight differences in recording protocol. In the first phase, the initial voltage pulse used a 100 ms step to -30 mV from a holding potential of -70 mV, a 2 s conditioning step to +25 mV, and a 2 s test step to -30 mV. During the second phase of the screen, the potential during the conditioning step was raised to +45 mV. In both phases of the campaign, a secondary voltage pulse was applied using the same parameters as the second phase initial pulse. The initial and secondary pulses were applied in the absence of compound, and upon application of 1 μM and 10 μM test concentrations. […]
Take `C=CCN(CC=C)C(=S)NCCc1ccc(OC)c(OC)c1`: the “hERG current change (%, negative = inhibition) at 10uM” value is on record as -3.41%. The result for `Cc1ccc(SCCC(=O)Nc2ccccc2Br)cc1` reads 12.8%. The result for `COc1cccc(CNC(=O)CCC2CCCN(C(=O)c3ccc(C)nc3)C2)c1` (stereo not shown) reads 9.47%; that for `c1cn(CCCNc2ncnc3sc4c(c23)CCC4)cn1`, -37.5%; that for `CN(c1ccccc1)S(=O)(=O)c1cccc(NC(=O)CSc2nnc(C3CC3)n2C)c1`, -30.9%. The result for `CCOC(=O)c1[nH]c2ccccc2c1NC(=O)CN(C)C` reads 7.08%. In the case of `CCN(CC(=O)NCc1ccc(Cl)cc1)C(=O)NCc1ccc(Cl)cc1`, the “hERG current change (%, negative = inhibition) at 10uM” value came out at -48.4%. The result for `O=C(NC1CCCCC1)c1cc(S(=O)(=O)N2CCOCC2)c(Cl)cc1Cl` reads 13.6%; that for `O=C(c1cccc(Cl)c1)C1CCCN(Cc2ccc(N3CCNC3=O)cc2)C1` (stereo not shown), -43.7%; that for `Cc1cccc(NC(=O)CCN2C(=O)C3C4C=CC(C4)C3C2=O)c1` (stereo not shown), 13.6%. `CC1CCN(CCCOc2ccc(OCc3ccccc3)cc2)CC1.O=C(O)C(=O)O`: the “hERG current change (%, negative = inhibition) at 10uM” value is -71.4%. The result for `O=C(OCc1nc2ccsc2c(=O)[nH]1)c1ccc(Cl)s1` reads -5.59%. The result for `CCN(CC)CCN(C(=O)c1ccc2ncsc2c1)c1nc2cc3c(cc2s1)OCO3.Cl` reads -61.8%; that for `COc1ccc(-c2cnc(N)n2CC2CCCO2)cc1` (stereo not shown), -5.53%; that for `CS(=O)(=O)N1CCN(c2ccccc2NC(=O)c2ccc(Br)o2)CC1`, -36.3%. The result for `O=C(NCCn1ccc2ccccc21)c1cccc([N+](=O)[O-])c1` reads -16.9%; that for `COc1ccc(OCC(=O)N2CCN(c3nnc(-c4ccccc4)c4ccccc34)CC2)cc1`, -64.4%; that for `COc1ccc(NC(=O)C2C3C=CC4(O3)C2C(=O)N(CCN2CCCCC2)C4C(=O)NC2CCCCC2)cc1` (stereo not shown), 9.9%. Turning to `CC(=O)Oc1ccc2oc(=O)c3c(c2c1)CCCN3C(=O)CN1CCN(c2ncccn2)CC1`, the “hERG current change (%, negative = inhibition) at 10uM” value amounted to -7.91%. The result for `O=C(C(=C1N(Cc2ccc(Cl)nc2)CCN1Cc1ccc(Cl)nc1)[N+](=O)[O-])C(Cl)Cl` reads -26.6%; that for `COc1ccc(-n2c(NN)nc3sc4c(c3c2=O)CCCC4)cc1`, -47.4%; that for `Cc1nc2ccccn2c1C(=O)N/N=C/c1ccccc1`, 11.6%. Regarding `O=C(NC12CC3CC(CC(C3)C1)C2)c1ccccc1`, the “hERG current change (%, negative = inhibition) at 10uM” value is listed as 6.99%. As to `COc1cccc(OCC(O)CN2CCN(c3ccccc3)CC2)c1` (stereo not shown), the “hERG current change (%, negative = inhibition) at 10uM” value is given as -45.2%. The result for `Cc1nn(-c2ccccc2)nc1C(=O)Nc1ccc2[nH]ncc2c1` reads 6.02%. The result for `COc1ccc(S(=O)(=O)N2CCC(C(=O)NCCC3=CCCCC3)CC2)cc1C` reads -56.2%; that for `Cc1cccc(-c2nnc(SCC#N)n2-c2ccccc2)c1`, -54.7%. For `CN(C)c1ccc(C2Nc3ccccc3C(=O)N2NS(C)(=O)=O)cc1` (stereo not shown), the “hERG current change (%, negative = inhibition) at 10uM” value turned out to be 14.2%.

For the compound `CC(C)(C)CN1CCN(Cc2cc3ccccc3[nH]2)CC1CCO` (stereo not shown), the “hERG current change (%, negative = inhibition) at 10uM” value was -8.03%. As to `O=C(c1ccc(CNS(=O)(=O)c2ccccc2)cc1)N1CCN(c2ccccn2)CC1`, the “hERG current change (%, negative = inhibition) at 10uM” value stood at -28.5%. The result for `Cc1ccc(-n2nnnc2SCC(=O)c2c(N)n(C3CC3)c(=O)[nH]c2=O)cc1C` reads -10.6%; that for `Cc1ccc(S(=O)(=O)/N=C(/Nc2c(C)n(C)n(-c3ccccc3)c2=O)c2ccc(Cl)cc2)cc1`, -57%; that for `COc1cccc(CNS(=O)(=O)c2c(C(=O)N3CCCCC3)c(C)n(C)c2C)c1`, 9.63%. The result for `Cn1c(=O)n(CCOc2ccc([N+](=O)[O-])cc2)c2ccccc21` reads -65.3%; that for `Cc1cc(O)cc(=O)n1Cc1ccccc1`, 12%; that for `CCN(CC)c1ccc(NC(=O)CN2CCN(c3ccccc3F)CC2)cc1`, -5.61%. Regarding `CC(C)(C)NCC(O)COCc1ccc(Cl)cc1.Cl` (stereo not shown), the “hERG current change (%, negative = inhibition) at 10uM” value is -24.6%. The result for `CCOc1ccc2nc(N3CCCC(C(=O)NCC4CCCO4)C3)sc2c1` (stereo not shown) reads -19.1%; that for `O=C1CN(C(=O)/C=C/c2ccc(Cl)cc2Cl)CCN1`, -19.2%; that for `Cc1ccccc1Nc1nnc(SCC(=O)Nc2ccccc2[N+](=O)[O-])s1`, 3.5%. The result for `CCOC(=O)c1cnn(CCOC(=O)C(C)(C)C)c1NC(=O)C(C)(C)C` reads 12.8%; that for `CCCOC(=O)C(C)n1cnc2scc(-c3ccc(C)cc3)c2c1=O` (stereo not shown), 6.79%; that for `O=C(Nc1ccccc1)C(c1ccccc1)c1ccccc1`, 15.1%. The result for `O=C(NCCN1CCN(c2ccccc2)CC1)c1cccc(Br)c1` reads -60.2%; that for `CCOC(=O)C1CCCCN1C(=O)CCc1c(C)nc2ncnn2c1C` (stereo not shown), 1.42%; that for `CCCCN(C)C(=O)c1nc2ccccn2c1CN1CCN(c2ccccn2)CC1`, -7.16%. `O=C(CN1CCN(C(=O)c2ccco2)CC1)Nc1ccccc1-c1ccccc1`: the “hERG current change (%, negative = inhibition) at 10uM” value is listed as -50.5%.

Consider `CCc1cc(C(=O)OC)c(NC(=O)CN2CCN(C(=O)C3CCCO3)CC2)s1` (stereo not shown), for which the “hERG current change (%, negative = inhibition) at 10uM” value is given as -47.2%. With `COc1ccc(CN2CCN(Cc3ccc(C)cc3)C(CCO)C2)cc1OC` (stereo not shown), the “hERG current change (%, negative = inhibition) at 10uM” value is -54.3%.
